Measurements: publication PMC5540273 (PLoS ONE, 2017)

How the values were obtained:
Settings in all cases: concentration: 1 μM, replicates: in singlicate; n = 1
LCK = tested on: LCK
LIMK1 = tested on: LIMK1
LIMK2 = tested on: LIMK2
LKB1 = tested on: T1, LKB1
T1 construct: gene STK11

LOK = tested on: T2, LOK
T2 construct: gene STK10

LRRK2 = tested on: LRRK2
LTK = tested on: LTK
LYN = tested on: LYN
LZK = tested on: T3, LZK
T3 construct: gene MAP3K13

MAK = tested on: MAK
MAP3K15 = tested on: MAP3K15
MAP3K1 = tested on: MAP3K1
MAP3K2 = tested on: MAP3K2
MAP3K3 = tested on: MAP3K3
MAP3K4 = tested on: MAP3K4
MAP4K2 = tested on: MAP4K2
MAP4K3 = tested on: MAP4K3
MAP4K4 = tested on: MAP4K4
MAP4K5 = tested on: MAP4K5
MAPKAPK2 = tested on: MAPKAPK2
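Further: KINOMEscan kinase panel screen.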

Compound | %Inh (LCK) [%] | %Inh (LIMK1) [%] | %Inh (LIMK2) [%] | %Inh (LKB1) [%] | %Inh (LOK) [%] | %Inh (LRRK2) [%] | %Inh (LTK) [%] | %Inh (LYN) [%] | %Inh (LZK) [%] | %Inh (MAK) [%] | %Inh (MAP3K15) [%] | %Inh (MAP3K1) [%] | %Inh (MAP3K2) [%] | %Inh (MAP3K3) [%] | %Inh (MAP3K4) [%] | %Inh (MAP4K2) [%] | %Inh (MAP4K3) [%] | %Inh (MAP4K4) [%] | %Inh (MAP4K5) [%] | %Inh (MAPKAPK2) [%]
Nc1ncc(-c2ccc3nccc(-c4ccncc4)c3c2)cc1S(=O)(=O)N1CCCCC1 [GSK1693850] | 24 | 0 | 22 | 0 | 7 | 0 | 6 | 16 | 0 | 16 | 0 | 9 | 0 | 1 | 14 | 16 | 0 | 5 | 6 | 5
Cc1cccc(Nc2nc(NCCN)ncc2C(N)=O)c1 [GSK1292139] | 15 | 0 | 0 | 24 | 0 | 0 | 26 | 3 | 0 | 15 | 0 | 4 | 62 | 31 | 22 | 98.4 | 32 | 83 | 26 | 2
CN(c1ccc(NC(=O)N2CCN(CCCN3CCOCC3)CC2)cc1)c1ccnc(Nc2ccc(CS(C)(=O)=O)cc2)n1.Cl [GW830899] | 16 | 2 | 6 | 0 | 72 | 0 | 0 | 0 | 0 | 0 | 0 | 0 | 0 | 8 | 15 | 0 | 18 | 7 | 30 | 0
Cc1ccc(NC(=O)c2ccc(Cl)c(Cl)c2)cc1-c1ccc(C(=O)Nc2ccncc2)cc1 [GSK1398460] | 91.9 | 19 | 0 | 0 | 0 | 0 | 11 | 83 | 0 | 100 | 0 | 8 | 1 | 0 | 45 | 0 | 0 | 1 | 0 | 15
COc1cccc2c(-c3ccncc3)c(-c3ccc(F)cc3)nn12 [GW468513] | 23 | 0 | 0 | 0 | 0 | 48 | 28 | 0 | 0 | 27 | 0 | 5 | 3 | 0 | 6 | 0 | 0 | 33 | 2 | 13
Cc1ccc(-c2ccc3occ(-c4ccc(S(C)=O)cc4)c3c2)nn1 (centres unmarked) | 0 | 0 | 0 | 0 | 0 | 0 | 0 | 1 | 1 | 0 | 0 | 0 | 0 | 0 | 0 | 0 | 0 | 0 | 0 | 0
CC(C)c1nc(-c2cccc(NS(=O)(=O)c3c(F)cccc3F)c2)c(-c2ccnc(Nc3ccc(N4CCOCC4)nc3)n2)s1.Cl [GSK1723980] | 99.7 | 100 | 100 | 4 | 99.1 | 18 | 0 | 97.8 | 52 | 70 | 7 | 13 | 28 | 71 | 28 | 0 | 47 | 0 | 48 | 0
Fc1cc(Cl)ccc1Nc1ccnc2cc(-c3ccc(CN4CCOCC4)o3)ccc12 [GW560109] | 97 | 0 | 0 | 0 | 62 | 70 | 57 | 76 | 0 | 7 | 23 | 38 | 0 | 0 | 0 | 0 | 72 | 25 | 11 | 7
COc1cccc(NC(=O)NCCNc2ccnc(Nc3ccc(F)cc3)n2)c1 [GSK1379879] | 6 | 0 | 18 | 6 | 0 | 0 | 0 | 0 | 11 | 56 | 0 | 1 | 0 | 0 | 36 | 0 | 10 | 0 | 0 | 20
O=C1NC(=O)C(c2ccccc2Cl)=C1Nc1cccc(Cl)c1 [SB-342409] | 1 | 20 | 89 | 0 | 5 | 2 | 0 | 0 | 0 | 12 | 0 | 10 | 1 | 3 | 3 | 0 | 5 | 0 | 0 | 37
